The whole screen tested about 5,500 compounds, of which about 2,000 (36%) were called active. Roughly 18% stayed inconclusive and do not appear here. Rule as the data show it: active = normalized growth mostly below about 0.91 (no sharp cut-off); inconclusive = no clear call, values can overlap the other calls; inactive = mostly above about 0.92. Some of the results follow.
Assay: chemical genetic growth profiling, strain panel (AID 1159580);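 also: tested at 20 µM; growth read once vehicle control cultures reached saturation at 30 °C; 1 = growth at the plate median or of vehicle wells; lower values mean less growth of the strain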
Details: growth OD

Measured: normalized growth

C[C@H]1O[C@@H](O[C@H]2[C@@H](O)C[C@H](O[C@H]3[C@@H](O)C[C@H](O[C@H]4CC[C@]5(C)C6C[C@@H](O)[C@]7(C)[C@@H](C8=CC(=O)OC8)CC[C@]7(O)C6CC[C@@H]5C4)O[C@@H]3C)O[C@@H]2C)C[C@H](O)[C@@H]1O (some centres undefined)
inactive: S. cerevisiae deletion strains, locus YJR043C, strain POL32, active compounds read low 1.01 | S. cerevisiae deletion strains, locus YJR066W, strain TOR1, active compounds read low 0.966 | S. cerevisiae deletion strains, locus YKL009W, strain mrt4, active compounds read low 0.969 | S. cerevisiae deletion strains, locus YKL068W, active compounds read low 0.986 | S. cerevisiae deletion strains, locus YKL085W, strain MDH1 (second series), active compounds read low 0.991 | S. cerevisiae deletion strains, locus YKL085W, strain MDH1, active compounds read low 0.991 | S. cerevisiae deletion strains, locus YKL160W, strain elf1, active compounds read low 0.93 | S. cerevisiae deletion strains, locus YKR001C, strain vps1, active compounds read low 0.971 | S. cerevisiae deletion strains, locus YKR026C, strain gcn3, active compounds read low 1 | S. cerevisiae deletion strains, locus YKR091W, strain srl3, active compounds read low 0.984 | S. cerevisiae deletion strains, locus YLL001W, strain dnm1, active compounds read low 0.921 | S. cerevisiae deletion strains, locus YLL026W, active compounds read low 0.999 | S. cerevisiae deletion strains, locus YLL041C, strain sdh2, active compounds read low 1 | S. cerevisiae deletion strains, locus YLR027C, strain aat2, active compounds read low 1.03 | S. cerevisiae deletion strains, locus YLR039C, strain RIC1, active compounds read low 0.973 | S. cerevisiae deletion strains, locus YLR058C, strain SHM2, active compounds read low 1 | S. cerevisiae deletion strains, locus YLR102C, strain apc9, active compounds read low 0.977 | S. cerevisiae deletion strains, locus YLR113W, strain HOG1, active compounds read low 1.09 | S. cerevisiae deletion strains, locus YLR221C, strain rsa3, active compounds read low 1.01 | S. cerevisiae deletion strains, locus YLR258W, strain gsy2, active compounds read low 1.01 | S. cerevisiae deletion strains, locus YLR262C, strain YPT6 (second series), active compounds read low 0.956 | S. cerevisiae deletion strains, locus YLR262C, strain YPT6, active compounds read low 0.984 | S. cerevisiae deletion strains, locus YLR268W, strain sec22, active compounds read low 0.959 | S. cerevisiae deletion strains, locus YLR320W, strain mms22, active compounds read low 0.969 | S. cerevisiae deletion strains, locus YLR330W, strain CHS5, active compounds read low 0.983 | S. cerevisiae deletion strains, locus YLR342W, strain FKS1 (second series), active compounds read low 1.02 | S. cerevisiae deletion strains, locus YLR342W, strain FKS1, active compounds read low 0.983 | S. cerevisiae deletion strains, locus YLR357W, strain rsc2, active compounds read low 0.999 | S. cerevisiae deletion strains, locus YLR370C, strain arc18, active compounds read low 0.994 | S. cerevisiae deletion strains, locus YLR371W, strain rom2, active compounds read low 0.997 | S. cerevisiae deletion strains, locus YLR384C, strain iki3, active compounds read low 1 | S. cerevisiae deletion strains, locus YLR418C, strain cdc73, active compounds read low 1.01 | S. cerevisiae deletion strains, locus YML016C, strain PPZ1, active compounds read low 0.998 | S. cerevisiae deletion strains, locus YML032C, strain rad52, active compounds read low 0.988 | S. cerevisiae deletion strains, locus YML120C, strain ndi1, active compounds read low 0.946 | S. cerevisiae deletion strains, locus YML124C, strain tub3, active compounds read low 0.992 | S. cerevisiae deletion strains, locus YMR058W, strain fet3, active compounds read low 0.984 | S. cerevisiae deletion strains, locus YMR078C, strain ctf18, active compounds read low 0.981 | S. cerevisiae deletion strains, locus YMR125W, strain sto1, active compounds read low 0.925 | S. cerevisiae deletion strains, locus YMR129W, active compounds read low 0.996 | S. cerevisiae deletion strains, locus YMR205C, strain PFK2, active compounds read low 0.942 | S. cerevisiae deletion strains, locus YMR223W, strain ubp8, active compounds read low 0.993 | S. cerevisiae deletion strains, locus YMR231W, strain pep5, active compounds read low 0.998 | S. cerevisiae deletion strains, locus YMR307W, strain GAS1, active compounds read low 1.09 | S. cerevisiae deletion strains, locus YNL067W, strain RPL9B, active compounds read low 1.03 | S. cerevisiae deletion strains, locus YNL071W, strain lat1, active compounds read low 1 | S. cerevisiae deletion strains, locus YNL128W, strain TEP1, active compounds read low 0.977 | S. cerevisiae deletion strains, locus YNL183C, strain NPR1, active compounds read low 0.985 | S. cerevisiae deletion strains, locus YNL209W, strain ssb2, active compounds read low 0.995 | S. cerevisiae deletion strains, locus YNL233W, strain BNI4, active compounds read low 1.01 | S. cerevisiae deletion strains, locus YNL248C, strain rpa49, active compounds read low 0.973 | S. cerevisiae deletion strains, locus YNL250W, strain rad50, active compounds read low 0.974 | S. cerevisiae deletion strains, locus YNL271C, strain bni1, active compounds read low 0.996 | S. cerevisiae deletion strains, locus YNL298W, strain CLA4, active compounds read low 0.986 | S. cerevisiae deletion strains, locus YNL307C, strain MCK1, active compounds read low 0.988 | S. cerevisiae deletion strains, locus YNL322C, strain KRE1 (second series), active compounds read low 0.995 | S. cerevisiae deletion strains, locus YNL322C, strain KRE1, active compounds read low 0.996 | S. cerevisiae deletion strains, locus YNR049C, strain mso1, active compounds read low 0.986 | S. cerevisiae deletion strains, locus YNR052C, strain pop2, active compounds read low 0.993 | S. cerevisiae deletion strains, locus YOL006C, strain TOP1, active compounds read low 0.959 | S. cerevisiae deletion strains, locus YOL012C, strain htz1 0.951 | S. cerevisiae deletion strains, locus YOL147C, strain pex11, active compounds read low 0.99 | S. cerevisiae deletion strains, locus YOR001W, strain rrp6, active compounds read low 1.06 | S. cerevisiae deletion strains, locus YOR061W, strain CKA2, active compounds read low 0.984 | S. cerevisiae deletion strains, locus YOR069W, strain VPS5, active compounds read low 0.992 | S. cerevisiae deletion strains, locus YOR070C, strain gyp1, active compounds read low 0.999 | S. cerevisiae deletion strains, locus YOR080W, strain dia2, active compounds read low 0.985 | S. cerevisiae deletion strains, locus YOR083W, strain WHI5, active compounds read low 0.945 | S. cerevisiae deletion strains, locus YOR106W, strain vam3, active compounds read low 0.947 | S. cerevisiae deletion strains, locus YOR136W, strain idh2, active compounds read low 0.974 | S. cerevisiae deletion strains, locus YOR144C, strain elg1, active compounds read low 0.988 | S. cerevisiae deletion strains, locus YOR184W, strain ser1, active compounds read low 0.979 | S. cerevisiae deletion strains, locus YOR231W, strain MKK1, active compounds read low 1.04 | S. cerevisiae deletion strains, locus YOR265W, strain rbl2, active compounds read low 0.993 | S. cerevisiae deletion strains, locus YOR270C, strain vph1, active compounds read low 0.92 | S. cerevisiae deletion strains, locus YOR290C, strain snf2, active compounds read low 0.973 | S. cerevisiae deletion strains, locus YOR316C, strain cot1, active compounds read low 0.983 | S. cerevisiae deletion strains, locus YPL051W, strain arl3, active compounds read low 1 | S. cerevisiae deletion strains, locus YPL078C, strain atp4, active compounds read low 0.932 | S. cerevisiae deletion strains, locus YPL106C, strain sse1, active compounds read low 1 | S. cerevisiae deletion strains, locus YPL240C, strain hsp82, active compounds read low 0.99 | S. cerevisiae deletion strains, locus YPL241C, strain CIN2, active compounds read low 0.998 | S. cerevisiae deletion strains, locus YPL256C, strain CLN2, active compounds read low 1.04 | S. cerevisiae deletion strains, locus YPR119W, strain clb2, active compounds read low 1 | S. cerevisiae deletion strains, locus YPR141C, strain kar3, active compounds read low 0.984 | S. cerevisiae deletion strains, locus YPR163C, strain tif3, active compounds read low 0.977 | S. cerevisiae deletion strains, locus YPR167C, strain met16, active compounds read low 0.977 | S. cerevisiae deletion strains, strain wtn01, active compounds read low 0.997 | S. cerevisiae strains, strain wild type, active compounds read low 1
